HCMV antiviral: human cytomegalovirus inhibition | AID 1259415 | HFF cells, HCMV-luciferase reporter, 72 h; hits give low values | activity change, negative = inhibition, % at 57.5 µM | hit rate 4.5% among 410,000; in the data active = activity change below about -60%; inconclusive = no clear call, values can overlap the other calls; inactive = above about -39%
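HFF cells seeded 16 h at 37C, treated with compounds, infected with luciferase-reporter HCMV at MOI 1 PFU/cell; luciferase read at 72 h post infection, normalized to buffer-only and Salinomycin controls.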
Sm TGR inh: S. mansoni TGR enzyme inhibition; Q962Y6; purified TGR, DTNB reduction, TNB absorbance 405 nm; Potency, µM (titrated, usually from 114 µM), for the others: at the top dose activity change, negative = inhibition, hits mostly inhibitors; hit rate 3% among 360,000; also: potency is read from the fitted curve at half-maximal effect; nearly all actives have a fitted effect of over 60% in size
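Kinetic colorimetric format: TGR-catalysed, NADPH-driven DTNB reduction monitored via TNB absorbance. Enzyme dispensed at 20 nM; compound exposure 15 min at room temperature before reaction start.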
Pf growth 48h: inhibits P. falciparum growth in the first generation, 48 h | AID 504832 | hit rate 5.9% among 310,000 | P. falciparum luciferase growth in erythrocytes, 48 h | Potency, µM (highest dose often 28.7 µM), for inactives: at the highest dose activity change, negative = inhibition, usual class: inhibitors; also: potency is read from the fitted curve at half-maximal effect
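Parasite viability was followed by luminescence of a genomically integrated firefly luciferase. Cultures held 0.1% parasitemia at 2% hematocrit (final), incubated under 5% CO2 at 37 C.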
Giardia FBPA inh: Giardia lamblia aldolase inhibition; hit rate 0.71% among 290,000; AID 2451; purified Giardia FBPA; Potency, µM (highest dose often 59.6 µM), inactives show at the highest dose activity, negative = inhibition, usual class: inhibitors; A8B2U2; also: potency is read from the fitted curve at half-maximal effect; nearly all actives have a fitted effect of over 55% in size
Target sequence (A8B2U2 whole entry, looked up): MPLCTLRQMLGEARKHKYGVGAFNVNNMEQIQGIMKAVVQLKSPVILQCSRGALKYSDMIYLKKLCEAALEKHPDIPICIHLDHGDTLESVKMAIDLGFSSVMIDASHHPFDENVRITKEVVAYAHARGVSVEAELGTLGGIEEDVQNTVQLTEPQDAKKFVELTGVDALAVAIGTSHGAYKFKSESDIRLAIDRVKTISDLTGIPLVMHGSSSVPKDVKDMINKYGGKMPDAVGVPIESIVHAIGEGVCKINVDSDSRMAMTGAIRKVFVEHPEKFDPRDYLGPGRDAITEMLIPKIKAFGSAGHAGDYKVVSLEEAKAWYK
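Giardia FBPA (40 nM reagent) was preincubated 10 min at RT with compound (up to 57.5 uM final), then substrate plus GAPDH/TPI/NAD/arsenate coupling system with diaphorase/resazurin was added; resorufin fluorescence (525/598 nm) was read after 20 min.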
Pf growth 96h: P. falciparum growth inhibition at 96 hours. P. falciparum luciferase reporter growth, 96 h. Potency, µM (series often up to 28.7 µM), without a hit: at the top dose activity change, negative = inhibition, hits mostly inhibitors. hit rate 6.9% among 320,000; also: potency is read from the fitted curve at half-maximal effect
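Compounds incubated with erythrocytes infected by luciferase-expressing P. falciparum (2% hematocrit, 0.05% parasitemia final) for 96 hours, 37 C in 5% CO2. Growth inhibition scored as decreased luciferase luminescence.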
* = called active by the depositor; ? = inconclusive; nt = not tested or not shown; ! = a repeat was not active; [ ] = dose if it differs, or a comment. This is a sample that favours compounds with a hit; in the whole collection about 14% have one here. Unless noted, calls follow the shape of the dose curve; as a rule, active = well fitted curve in the direction sought with a large enough effect; inconclusive = small, poorly fitted or top-dose-only effect, or another doubt; inactive = no such curve, though single readings can be large; an effect the other way counts as inactive or inconclusive. % is scaled to controls: 0 for no effect and ±100 for the full control effect.

SMILES	HCMV antiviral	Sm TGR inh	Pf growth 48h	Giardia FBPA inh	Pf growth 96h
CCCS(=O)(=O)N1CC(=O)N(c2ccc(Cl)cc2)C(C)(C(=O)NC2CCCC2)C1 (centres undefined)	0	3%	nt	nt	nt
CCOC(=O)C(O)(c1ccc(N(C)C(=O)c2ccc(Cl)c(Cl)c2)cc1)C(F)(F)F (centres undefined)	-7	-2%	?	-2%	10µM*
CN1CCN(CC(=O)N2c3ccc(S(=O)(=O)NCCNC(=O)OC(C)(C)C)cc3C(=O)Nc3cccnc32)CC1	-11	nt	nt	nt	nt
CC1CN(CCc2ccccc2)c2nc3c(c(=O)n(CC(N)=O)c(=O)n3C)n2C1 (centres undefined)	13	-4%	15%	2%	6%
CCOC(=O)CCCNC(=O)N[C@H]1CC[C@@]23CCCN2C(=O)CCC[C@H]3C1Cc1ccccc1 (some centres undefined)	-5	nt	nt	nt	nt
S=C1Nc2ccccc2Sc2ccccc21	-36	-11%	-25%	-10%	?
COC(=O)c1cccc(CN2C(=O)C(C)Sc3ccc(C(C)=O)cc32)c1 (centres undefined)	35	nt	nt	nt	nt
COc1ccccc1Cn1c(SCC(N)=O)nc2c(oc3ccccc32)c1=O	?	-1%	?	3%	-30%
Cc1cc(NCc2ccccc2)nc2ccccc12	-4	-17%	?	1%	17%
CN1CCN(CC(=O)N2c3ccccc3C(=O)Nc3cccnc32)CC1	nt	-8%	-1%	-3%	15µM*!
COc1cc2c(cc1NC(=O)COc1cc(C)cc(C)c1)oc1ccccc12	-8	14%	nt	nt	nt
O=C(NCc1nc2ccccc2[nH]1)C1=C[C@H](c2ccccc2)C[C@H](OCCCCO)O1	-9	1%	?	5%	?
CC(=O)N=c1c(C#N)cc2c(=O)n3ccccc3nc2n1Cc1ccccc1	-32	-9%	?	3%	8.3µM*
CCOCCCn1c(=NC(=O)c2cccs2)c(C#N)cc2c(=O)n3cccc(C)c3nc21	-39	-30%	1.9µM*	-1%	-7%
OC(CNC1CCCc2ccccc21)COc1c(Cl)cccc1Cl (centres undefined)	-33	-1%	1.9µM*	-20%	3.3µM*
O=C1C(=Cc2ccccc2[N+](=O)[O-])Cc2ccccc21	-96*	nt	nt	nt	nt
COc1cc(/C=C(/C#N)c2ccc(F)cc2)ccc1Oc1ccc([N+](=O)[O-])cn1	-61*	-15%	4.7µM*	-5%	-17%
O=C(Nc1ccc([N+](=O)[O-])cc1)C(Cc1ccccc1)N1C(=O)c2cccc3cccc(c23)C1=O (centres undefined)	-28	11%	5.2µM*	6%	?
CC1CCCN(c2cccc3c2S(=O)(=O)N([C@H](C)c2ccccc2)C[C@@H](COCc2ccccc2)O3)C1 (some centres undefined)	-82*	nt	nt	nt	nt
Cc1ccc(S(=O)(=O)N2CCC(=O)N(C(COCc3cccc(C)c3)C(C)C)CC2)cc1 (centres undefined)	-4	-18%	10µM*	-10%	13µM*
COc1ccc(CCNc2c(C)c(C)nc3ncnn23)cc1	-89*	3%	?	-15%	1%[5.75 µM]
CN(c1ccccc1)S(=O)(=O)c1cccc(NC(=O)c2cncc(Br)c2)c1	0	8%	10µM*	-2%	8.3µM*
CCCN(c1ccccc1F)S(=O)(=O)c1cc(-c2cc(C)no2)ccc1OC	0	6%	?	nt	15µM*
Cc1cccc(OCCSc2nc3ccccc3n2CC(=O)N2CCOCC2)c1	1	37%	nt	nt	nt
COc1ccc(N(CC(=O)N2CCN(C)CC2)S(=O)(=O)c2cc(C)ccc2OC)cc1Cl	114	14%	-10%	-7%	8.3µM*
SMILES	HCMV antiviral	Sm TGR inh	Pf growth 48h	Giardia FBPA inh	Pf growth 96h
COc1ccc(N2CCN(C(CNC(=O)c3ccc4c(c3)OCO4)c3cccnc3)CC2)cc1 (centres undefined)	-24	-5%	-10%	4%	?
COc1ccc(N2CCn3c2nc2c3c(=O)n(CCc3ccccc3)c(=O)n2C)c(OC)c1	nt	0%	-6%	15%	12µM*
CC(C)Cn1nc(NC(=O)c2cccs2)c2cc3ccccc3nc21	77	6%	?	-14%	?
O=C(N1CCN=C1SCc1cccnc1)C12CC3CC(CC(C3)C1)C2	?	5%	15µM*	-2%	-29%
O=C(CSc1nc2ccccc2o1)Nc1nc2c(s1)CCCC2	-86*	nt	nt	nt	nt
c1ccc(Sc2ncnc3ccccc23)cc1	-74*	?	?	0%	?
CCCCOc1ccc(C(=O)N/N=C/c2ccc(OCCN3CCCCC3)c(OC)c2)cc1	4	-15%	12µM*	2%	12µM*
N#Cc1ccc(C23CC4(C2)[C@H](CN(Cc2cccnc2)[C@@H]4c2ccccc2)C3c2ccccc2)cc1 (some centres undefined)	-30	?	4.1µM*	0%	3.7µM*
